Assay outcomes: PubChem BioAssay, Sanford-Burnham Center for Chemical Genomics
CYP2C9 act – activators of human CYP2C9. P11712. recombinant CYP2C9, luciferin-H conversion, luminescence; stronger effect = higher value; factor 1 = untreated enzyme, 0 = blocked. activation factor at 5 µM. 1.4% of 96,000 active. AID 1024;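 active = activation factor of 2 or more for CYP2C9 at a 5 µM dose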;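 also: 0 = sulfaphenazole-blocked wells and 1 = vehicle-only wells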
CD11b adhes enh – increases human CD11b/CD18 adhesion to fibrinogen; K562 CD11b/CD18 adhesion to fibrinogen, ATPlite luminescence; 0.07% of 93,000 active; P05107+P11215; activation, % at 10 µM;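 active = 10 µM primary screen giving 50% or more activity, confirmed by 40% or more on retest at that dose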
Target sequence (P05107 whole entry, looked up, other chains not shown): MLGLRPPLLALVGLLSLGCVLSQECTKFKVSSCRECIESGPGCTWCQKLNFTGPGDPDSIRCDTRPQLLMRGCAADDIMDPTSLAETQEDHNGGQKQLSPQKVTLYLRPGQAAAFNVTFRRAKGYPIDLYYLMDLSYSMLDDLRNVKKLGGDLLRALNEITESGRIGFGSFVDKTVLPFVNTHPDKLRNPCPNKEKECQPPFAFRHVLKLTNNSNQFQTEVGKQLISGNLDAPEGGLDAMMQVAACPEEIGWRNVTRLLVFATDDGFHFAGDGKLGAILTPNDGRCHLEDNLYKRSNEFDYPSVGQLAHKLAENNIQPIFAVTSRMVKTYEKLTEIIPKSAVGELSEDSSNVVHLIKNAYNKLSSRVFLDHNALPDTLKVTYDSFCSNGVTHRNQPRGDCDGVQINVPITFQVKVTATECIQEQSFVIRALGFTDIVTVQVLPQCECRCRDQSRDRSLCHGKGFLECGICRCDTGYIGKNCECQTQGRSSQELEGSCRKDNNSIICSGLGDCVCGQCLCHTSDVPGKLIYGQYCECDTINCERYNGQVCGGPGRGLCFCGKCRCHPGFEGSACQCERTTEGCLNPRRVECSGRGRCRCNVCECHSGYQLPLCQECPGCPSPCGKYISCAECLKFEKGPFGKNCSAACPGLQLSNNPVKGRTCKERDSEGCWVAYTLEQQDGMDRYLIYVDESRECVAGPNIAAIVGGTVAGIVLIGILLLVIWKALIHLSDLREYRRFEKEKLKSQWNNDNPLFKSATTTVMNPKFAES
CYP2C9 inh – human CYP2C9 inhibition. P11712. CYP2C9 Supersomes, luciferin-H conversion, luminescence. inhibition, % at 5 µM. 20% of 96,000 active;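 active = blocking of liver enzyme CYP2C9 beyond about 50% at 5 µM, limit read from the data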
CYP2C19 act – increases human CYP2C19 enzyme activity | 96,000 tested, under 10 active | recombinant CYP2C19, luciferin-H EGE luminescence; stronger effect = higher value; 0 = fully inhibited enzyme, 1 = untreated enzyme | activation factor at 5 µM | P33261;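 active = activation factor of at least 2 at 5 µM in the primary screen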;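 also: 0 = wells with 2.5 mM tranylcypromine and 1 = vehicle-only wells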
CYP2C19 inhib – human CYP2C19 inhibition; CYP2C19 Supersomes, luciferin-H EGE luminescence, 30 min; inhibition, % at 5 µM; 21% of 96,000 active; AID 778;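 active = CYP2C19 inhibition above a set limit at 5 µM in the primary screen, cut at about 50% in these data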;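 also: plate controls were negative control wells for no effect and 2.5 mM tranylcypromine positive control for full effect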
Mac1 fbg inh – CD11b/CD18-fibrinogen binding inhibition. 0.54% of 93,000 active. inhibition, % at 10 µM. P05107+P11215. AID 1497. K562 CD11b/CD18 adhesion to fibrinogen, ATPlite luminescence; Mn2+ added to activate the integrin;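 active = primary inhibition of 50% or more at 10 µM, then 40% or more on retest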
Starred values were filed as active, the others as inactive. Most compounds without a hit are left out; they make up all but 28% or so of the library.

Cc1ccc(C)c(NS(=O)(=O)c2c(C)ccc3nsnc23)c1 was read as CYP2C9 act 0.6, CD11b adhes enh -1, CYP2C9 inh 36, CYP2C19 act 0.7, CYP2C19 inhib 34 and Mac1 fbg inh 11.
`CCS(=O)(=O)N1Cc2ccccc2CC1C(=O)N1CCN(c2ccccc2)CC1` (stereo not given) gave CYP2C9 act 1.2, CYP2C9 inh -18, CYP2C19 act 0.7 and CYP2C19 inhib 32.
For CCc1nnc(NC(=O)C2CCN(c3cnccn3)CC2)s1 the results were CYP2C9 act 0.8, CD11b adhes enh -1, CYP2C9 inh 25, CYP2C19 act 0.9, CYP2C19 inhib 5 and Mac1 fbg inh -10.
For CCOC(=O)Cc1nnc(NC(=O)Nc2ccccc2)s1 the results were CYP2C9 act 0.8, CD11b adhes enh 0, CYP2C9 inh 15, CYP2C19 act 1, CYP2C19 inhib 3 and Mac1 fbg inh -4.
Screening CCCOc1ccc2oc(=O)c3c(c2c1)CCCN3C(=O)CN1CCN(c2ncccn2)CC1 returned CYP2C9 act 0.3, CD11b adhes enh -1, CYP2C9 inh 65*, CYP2C19 act 0.4, CYP2C19 inhib 63* and Mac1 fbg inh 2.
For Clc1ccc(CN2CCCCCCC2)cc1 the results were CD11b adhes enh 14 and Mac1 fbg inh -1.
Cc1cc[n+](-c2nc3ccccc3nc2[N-]S(=O)(=O)c2cccs2)cc1C was read as CD11b adhes enh 3 and Mac1 fbg inh -6.
`Cc1ccc(N=C2N=C(N)c3ccccc32)c(C)c1` gave CYP2C9 act 0.4, CD11b adhes enh -1, CYP2C9 inh 58*, CYP2C19 act 1, CYP2C19 inhib 5 and Mac1 fbg inh -14.
Screening CC1CCc2nn(CC(=O)NCCC3=CCCCC3)cc2C1 (stereo not given) returned CYP2C9 act 0.7, CD11b adhes enh -7, CYP2C9 inh 30, CYP2C19 act 0.8, CYP2C19 inhib 19 and Mac1 fbg inh 17.
Screening COCCCNc1nc(SCc2ccccc2)nc2sc3c(c12)CCC3 returned CYP2C9 act 0.4, CYP2C9 inh 61*, CYP2C19 act 0.7 and CYP2C19 inhib 25.
`CCOC(=O)C1=C(c2ccccc2)N=C2SCC(=O)N2C1c1cccc(OC)c1` (stereo not given) gave CYP2C9 act 0.5, CD11b adhes enh 7, CYP2C9 inh 54*, CYP2C19 act 0.1, CYP2C19 inhib 87* and Mac1 fbg inh 2.
CCC(C(=O)NC1CCCC1)N(Cc1ccco1)C(=O)Cn1nnc(-c2ccc(C)cc2)n1 (stereo not given) was read as CYP2C9 act 0.3, CD11b adhes enh 0, CYP2C9 inh 72*, CYP2C19 act 0.2, CYP2C19 inhib 83* and Mac1 fbg inh -24.
`CCOC(=O)C1CCCN(Cc2cc(Br)c(OC)cc2OC)C1` (stereo not given) gave CYP2C9 act 1, CD11b adhes enh 14, CYP2C9 inh 5, CYP2C19 act 0.2, CYP2C19 inhib 84* and Mac1 fbg inh -7.
Screening Cc1ccc(N=C(NOC(=O)c2ccccc2)c2nonc2N)c(C)c1 returned CYP2C9 act 0.9, CD11b adhes enh 0, CYP2C9 inh 5, CYP2C19 act 1.1, CYP2C19 inhib -12 and Mac1 fbg inh -6.
`Cn1c(SCC(=O)Nc2ccccc2F)nnc1-c1ccc(S(=O)(=O)N2CCOCC2)cc1` gave CYP2C9 act 1, CD11b adhes enh -2, CYP2C9 inh 1, CYP2C19 act 1, CYP2C19 inhib 1 and Mac1 fbg inh 4.
O=C1c2ccccc2NC2CCCCC12 (stereo not given) was read as CYP2C9 act 5.1*, CD11b adhes enh 3, CYP2C9 inh -411, CYP2C19 act 1, CYP2C19 inhib 1 and Mac1 fbg inh -2.
O=C1c2ccccc2C(Nc2ccc(Cl)cn2)N1Cc1ccccc1 (stereo not given) was read as CYP2C9 act 0.3, CD11b adhes enh -5, CYP2C9 inh 70*, CYP2C19 act 0.2, CYP2C19 inhib 81* and Mac1 fbg inh 12.
COC(=O)c1[nH]c2cc(C)ccc2c1NC(=O)CN1CCc2cc(OC)c(OC)cc2C1 was read as CYP2C9 act 0.5, CD11b adhes enh -2, CYP2C9 inh 49, CYP2C19 act 0.5, CYP2C19 inhib 51* and Mac1 fbg inh -15.
`Cc1cc(C)c(OCC(=O)Nc2ccccc2N2CCOCC2)c(C)c1` gave CYP2C9 act 0.9, CD11b adhes enh -4, CYP2C9 inh 9, CYP2C19 act 0.7, CYP2C19 inhib 31 and Mac1 fbg inh 4.
Screening CCOC(=O)CSc1ccc(S(=O)(=O)N(C)C2CCCCC2)cc1[N+](=O)[O-] returned CYP2C9 act 0.1, CD11b adhes enh 3, CYP2C9 inh 88*, CYP2C19 act 0.4, CYP2C19 inhib 64* and Mac1 fbg inh 8.
For Cc1nc2ccccc2nc(C)c1=NOCc1ccccc1Cl the results were CD11b adhes enh 6 and Mac1 fbg inh -20.
CC1CCCC(C)N1C(=O)CSc1nnc(COc2ccccc2)n1-c1ccccc1 (stereo not given) was read as CYP2C9 act 0.6, CD11b adhes enh 0, CYP2C9 inh 42, CYP2C19 act 0.4, CYP2C19 inhib 65* and Mac1 fbg inh -13.
Screening Cc1ccc2ccccc2c1COC(=O)c1nonc1N returned CYP2C9 act 0.8, CD11b adhes enh -3, CYP2C9 inh 24, CYP2C19 act 0.7, CYP2C19 inhib 32 and Mac1 fbg inh 2.
`CC(C)CC(=O)Nc1cc(NC(=O)CC(C)C)cc(C(=O)NC(C)(C)C)c1` gave CYP2C9 act 0.8, CD11b adhes enh -10, CYP2C9 inh 22, CYP2C19 act 0.8, CYP2C19 inhib 20 and Mac1 fbg inh 5.
Screening Cc1nccn1S(=O)(=O)c1ccc(Br)cc1Br returned CYP2C9 act 0.9, CD11b adhes enh -1, CYP2C9 inh 10, CYP2C19 act 0.3, CYP2C19 inhib 66* and Mac1 fbg inh -9.
For COC(=O)c1ccc(S(=O)(=O)N2CCCCC2)o1 the results were CYP2C9 act 1, CD11b adhes enh 0, CYP2C9 inh 5, CYP2C19 act 0.8, CYP2C19 inhib 23 and Mac1 fbg inh 0.
`COc1ccc2c(CC(=O)Nc3cccc(S(=O)(=O)N4CCOCC4)c3)coc2c1` gave CD11b adhes enh 18 and Mac1 fbg inh 10.
Screening Cc1ccc(C(=O)c2cn[nH]c2-c2cc(Cl)ccc2O)cc1 returned CYP2C9 act 0.2, CD11b adhes enh 0, CYP2C9 inh 80*, CYP2C19 act 0, CYP2C19 inhib 96* and Mac1 fbg inh 5.
